The list is not random: actives were taken first. Their share in the collection is about 6%.
D1 agonist – Allosteric Agonists of the Human D1 Dopamine Receptor: qHTS; HEK293 T-REx D1 cells, calcium flux, agonist mode; AID 504660, 2011; activation, % at 2 µM; D(1A) dopamine receptor (Homo sapiens), P21728; 360,000 compounds, 1% hits; in the data active means activation above about 30%
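Tetracycline-induced HEK293 TREx D1 cells, force-coupled to calcium signalling, were dye-loaded with a no-wash calcium kit. Compound was pin-added after a 10 s baseline. Fluorescence was read kinetically at 1 cycle/s for 180 s, with calcium rises flagged as agonism.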
BCR signal inh – qHTS Assay to Find Inhibitors of Chronic Active B-Cell Receptor Signaling; Potency, µM (titrated, usually from 46.1 µM), usual class: inhibitors; 340,000 compounds, 0.05% hits; ABC-DLBCL IkBa-CBG/CBR reporter, luminescence ratio, 4 h; active means well fitted inhibition curve with a large enough effect in the signal ratio, with a control signal flat, not every such curve was filed as active; inconclusive means small, poorly fitted or top-dose-only effect, or effect the other way, or a change in a side signal; the % refers to the signal ratio
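TMD8 ABC-DLBCL cells carrying doxycycline-inducible green luciferase fused to IkappaBalpha plus unfused red luciferase were exposed to compounds (up to 46 uM) for 4 hrs at 37C. Activity came from the overlap-corrected green/red luminescence ratio.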
D3 ag – qHTS of D3 Dopamine Receptor Agonist: qHTS. max activation, %. D3R DiscoveRx beta-arrestin cells, luminescence, 90 min. D(3) dopamine receptor (Homo sapiens), P35462. 410,000 compounds, 0.58% hits; in the data active means max activation above about 30%
Target sequence (P35462 whole entry, looked up): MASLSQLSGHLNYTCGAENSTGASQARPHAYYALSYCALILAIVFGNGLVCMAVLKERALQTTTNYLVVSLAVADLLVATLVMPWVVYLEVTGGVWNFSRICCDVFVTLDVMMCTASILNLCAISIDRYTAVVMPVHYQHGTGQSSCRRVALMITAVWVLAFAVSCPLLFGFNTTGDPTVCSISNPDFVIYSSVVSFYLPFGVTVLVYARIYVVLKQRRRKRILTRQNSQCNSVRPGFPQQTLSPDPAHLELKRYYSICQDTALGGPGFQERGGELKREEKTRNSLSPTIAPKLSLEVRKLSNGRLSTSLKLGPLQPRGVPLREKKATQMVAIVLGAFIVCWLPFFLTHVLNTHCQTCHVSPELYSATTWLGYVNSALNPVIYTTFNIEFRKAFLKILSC
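Cells at 1500/well, incubated overnight, then treated with pinned compounds (dopamine as control) for 90 min at 37 degrees C. DiscoveRx reagent added for 30 - 60 minutes at room temperature; luminescence read.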
D1 potentiator – Potentiators of Human D1 Dopamine Receptor: qHTS; HEK293 TREx D1 cells, calcium flux, dopamine EC20 potentiation; potentiation, % at 10 µM; 360,000 compounds, 0.036% hits; in the data active means potentiation above about 30%
D1 antagonist – Antagonist of Human D 1 Dopamine Receptor: qHTS; D(1A) dopamine receptor (Homo sapiens), P21728; HEK293 TREx D1 cells, calcium flux, dopamine EC80; hits give low values; activity change, negative = inhibition, % at 10 µM; 360,000 compounds, 3.2% hits; AID 504652, 2011; in the data active means activity change below about -30%
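Calcium flux readout: force-coupled, inducible Hek293 Trex D1 line, cells induced overnight at 30 C with tetracycline, dye-loaded 30–90 min at RT. Antagonism scored against EC80 dopamine challenge given 180 s after compound.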
D3 antag – qHTS of D3 Dopamine Receptor Antagonist: qHTS | 360,000 compounds, 2.5% hits | D3R cells, DiscoveRx beta-arrestin luminescence, antagonist mode; hits give low values | max response, negative = inhibition, % | D(3) dopamine receptor (Homo sapiens), P35462; in the data active means max response below about -50%; inconclusive means no clear call, values can overlap the other calls
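Cells plated overnight at 1500 cells/well, then exposed to library compounds with dopamine controls for 90 minutes at 37 degrees C. DiscoveRx reagent added for 30–60 minutes at room temperature; luminescence read, quantitative HTS format.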
Hits are given with their value; - = inactive; ? = inconclusive; . = not tested or not shown.

SMILES	D1 agonist	BCR signal inh	D3 ag	D1 potentiator	D1 antagonist	D3 antag
O=C1Nc2ccccc2C(=O)N(c2ccc3c(c2)OCCO3)C1C(=O)NC1CC1 (stereo not given)	.	.	-	.	.	-
Cn1cccc1CNCc1ccccc1Cl	-	?	-	-	-	-64
CCOc1ccc(NC(=O)CSc2nnnn2C2CCCC2)cc1	47.4	-	-	.	-	?
CC(C)(C)NCC(O)COc1ccccc1C1CCCC1 (stereo not given)	31	?	-	-	-	?
COP(=O)(OC)OC(C(=O)c1ccccc1)c1ccc(Cl)cc1 (stereo not given)	.	.	-	.	.	-
CC1=C(C(=O)N(C(C)C)C(C)C)CC(CC(=O)NC2CCCCC2)C(=O)N1Cc1ccc(C(C)(C)C)cc1 (stereo not given)	.	.	-	.	.	-
O=C(O)c1cc2cc(Cc3cccnc3)ccc2o1	.	.	-	.	.	.
CCOC(=O)c1cc(CC)sc1NC(=O)c1ccc(N2C(=O)CCC2=O)cc1	-	-	50.5	-	-	-
COc1cccc(C2NC(C)(C(=O)O)C3C(=O)N(C(C)C)C(=O)C23)c1O (stereo not given)	-	-	-	.	-	-53
O=S1(=O)CC(N2CCN(CCO)CC2)CN1Cc1ccc(F)cc1 (stereo not given)	.	.	-	.	.	-
Cc1nc(NCCc2ccccc2)c2nnn(Cc3ccccc3Cl)c2n1	-	-	-	-	-	-
O=C(NCC(c1ccco1)N1CCc2ccccc21)C(=O)Nc1ccc(F)cc1F (stereo not given)	-	9.2µM	-	-	-	-
N#CC(C#N)=C1C=CC=CN1/C(=C\c1ccco1)C(=O)c1ccc(Cl)cc1	-	?	-	-	-52	-108
CCCCn1nnnc1C(c1cc2ccccc2o1)N1CCN(CC(=O)N2CCCC2)CC1 (stereo not given)	.	.	-	.	.	-
O=C(O)c1cccc(N/N=C/c2cccnc2)c1	-	?	-	-	-31	-
Cn1cnc(S(=O)(=O)N2CCCCC2c2cc(C(=O)Nc3cccc(C#N)c3)no2)c1 (stereo not given)	.	.	-	.	.	-80
Cc1ccc(Cl)cc1NC(=O)Cn1c(=O)n(CCC(=O)NCc2ccc3c(c2)OCO3)c(=O)c2sccc21	-	.	-	-	-	.
CCCCOc1ccc(NC(=O)CSc2nnnn2C)cc1	-	.	-	-	-	-113.0
O=C(Nc1cccc(-c2nc3cc(Cl)ccc3o2)c1)c1ccc(F)cc1	-	-	-	-	-	.
CNC(=S)/N=C/NOCc1ccc(Cl)cc1Cl	-	-	-	-	-39.3	-
COc1ccc(OC)c(NS(=O)(=O)c2c(C)nc3sccn3c2=O)c1	-	-	-	-	-	-
COc1ccc(-c2nnc(SCC(=O)NCc3cccs3)n2CC(C)C)cc1	-	?	-	-	-	-
Cc1ccc(NC(=O)N2CCN(c3nnc(C)c4c(C)n(-c5ccccc5)nc34)CC2)cc1Cl	-	.	-	-	-	.
O=C(CCCNC(=O)c1ccc(Cl)cc1)Nc1ccccc1F	-	-	-	-	-	-
CCOC(=O)c1c(-c2ccc(C)o2)csc1NC(=S)NC(=O)N(C)C	-	?	-	-	-	-55.0
COc1cccc(C2CC(=O)Nc3c2c(=O)n(C)c2nc4ccccc4n32)c1OC (stereo not given)	-	.	-	-	-	.
Cc1ccc(N(CC(O)CN2CCCCC2)S(=O)(=O)c2ccccc2[N+](=O)[O-])cc1 (stereo not given)	-	-	-	-	-	-51
COc1ccc(Nc2nc(N3CCOCC3)nc(N3CCOCC3)n2)c(OC)c1	-	-	-	-	-	-

Source: PubChem (National Center for Advancing Translational Sciences (NCATS))
